Lassa entry inh – inhibitors of Lassa virus binding or cell entry; Lassa virus pseudotype entry inhibition, cell reporter; Potency, µM (series often up to 37.9 µM), actives largely listed as inhibitors; 300,000 tested, 1.2% active; AID 540256; calls by dose curve; tested in HEK293 cells; further: nearly all actives have a fitted effect of over 50% in size
FMDV inh – blocks foot and mouth disease virus. Potency, µM (titrated, usually from 57.9 µM), usual class: inhibitors. FMDV antiviral cell-based qHTS. 410,000 tested, 1.2% active; calls by dose curve; tested in HEK293T cells; further: read-out not given here; nearly all actives have a fitted effect of over 45% in size
Marburg entry inh – Marburg virus entry inhibition. Potency, µM (doses to about 37.8 µM), most hits filed as inhibitors. Marburg virus pseudotyped entry inhibition, cell reporter. 300,000 tested, 1.8% active. AID 540276; calls by dose curve; tested in HEK293 cells
SARS PLpro yeast – blocks SARS-CoV papain-like protease in a yeast assay. Potency, µM (highest dose often 32.9 µM), usual class: activators. S. cerevisiae expressing SARS-CoV PLpro, growth rescue. 330,000 tested, 0.19% active; calls by dose curve; further: nearly all actives have a fitted effect of over 55% in size
HCV inh – inhibitors of hepatitis C virus infection; Huh7.5.1 HCVcc-Cre infection, luciferase reporter, 44 h; Potency, µM (highest dose often 41.8 µM), actives largely listed as inhibitors; 340,000 tested, 3.4% active; AID 651820; active means well fitted inhibition curve with a large enough effect; inconclusive means small, poorly fitted or top-dose-only effect, or another doubt; inactive means no such curve, though single readings can be large or run the other way
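A cell-based infection assay in which seeded cells (1,000 per well) receive test compound after 4 h, are inoculated with HCVcc-Cre at approximately 0.5 moi, and are incubated 44 h before luminescence detection.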
HCMV antiviral – inhibitors of human cytomegalovirus | HFF cells, HCMV-luciferase reporter, 72 h; stronger effect = lower value | 410,000 tested, 4.5% active | activity change, negative = inhibition, % at 57.5 µM; in the data active means activity change below about -60%; inconclusive means no clear call, values can overlap the other calls; inactive means above about -39%
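After 16 h attachment at 37C, HFF cells received test compound and HCMV-luciferase (1 PFU/cell); reporter luminescence read 72 h later, data normalized against buffer-only and known inhibitor Salinomycin.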
Large screens that a line does not name were inactive. Only some compounds are listed: those with a hit (about 8% of all), similar ones and a draw of the others.

CC1=C(C(=O)OCC2CCCO2)C(c2ccc(C)o2)C2=C(CC(c3ccc(F)cc3)CC2=O)N1 (stereo not given)	Marburg entry inh 10µM, HCV inh 8.91µM (no result: HCMV antiviral)
COc1ccc(C(=O)Nc2nccs2)cc1[N+](=O)[O-]	none
NC(=O)CSc1nc2c(c(=O)n1-c1ccccc1)C1(CCCCC1)Cc1ccccc1-2	Lassa entry inh inconclusive, FMDV inh 20µM, Marburg entry inh inconclusive, HCMV antiviral -93.4
Cc1sc2nc(SCCN(C)C)n(-c3ccccc3)c(=O)c2c1-c1ccc(F)cc1	Lassa entry inh inconclusive, Marburg entry inh inconclusive, HCV inh 7.1µM, HCMV antiviral inconclusive
Cc1cccc(NC(c2ccc(C)s2)c2ccc3ccc(C)nc3c2O)n1 (stereo not given)	FMDV inh inconclusive, HCV inh inconclusive, HCMV antiviral -95
CSc1ccc(CNC(=O)C2CCCN(S(=O)(=O)N(C)c3ccc(F)cc3)C2)cc1 (stereo not given)	FMDV inh inconclusive, HCMV antiviral -61 (no result: Lassa entry inh, SARS PLpro yeast, HCV inh)
CCCCn1cc(S(=O)(=O)c2ccccc2)c(=O)c2cc(F)c(N3CCN(CCC)CC3)cc21	none (no result: Marburg entry inh, SARS PLpro yeast, HCV inh)
COc1cccc2sc(N(C)c3ccccc3)nc12	Lassa entry inh inconclusive, Marburg entry inh inconclusive, HCV inh 25µM
CCOC(=O)NN=C1C[C@@H](O)[C@@H](O)[C@@H]2[C@H]3C(=O)N([C@@H](C)c4ccccc4)C(=O)[C@@H]3CC[C@@H]12	none (no result: Lassa entry inh, FMDV inh, SARS PLpro yeast, HCV inh, HCMV antiviral)
Cc1ccccc1NC(=O)C(=O)NCC(c1ccc2c(c1)OCO2)N1CCN(c2ccccc2)CC1 (stereo not given)	Lassa entry inh 10µM, HCMV antiviral inconclusive (no result: Marburg entry inh, SARS PLpro yeast, HCV inh)
O=C(CSc1nc(C2CC2)nc2ccccc12)Nc1ccccc1	Marburg entry inh inconclusive, HCV inh inconclusive
O=C(CN1CCCCC1)N1c2ccccc2Oc2ccccc21	none
O=C(CCN1C(=O)/C(=C/c2ccccc2)SC1=S)NNC(=O)c1ccncc1	HCMV antiviral inconclusive
CCOC(=O)c1ccc(N2C(=O)c3[nH]nc(-c4ccc(OC)cc4)c3C2c2ccc(C)cc2)cc1 (stereo not given)	Lassa entry inh inconclusive, Marburg entry inh inconclusive, HCMV antiviral -82.7 (no result: SARS PLpro yeast, HCV inh)
COc1ccccc1CNCc1cccc(Oc2ccccc2)c1	Marburg entry inh 11µM
COc1cc2c(cc1OC)C(C)N(C(=O)c1ccc(Cl)c(S(=O)(=O)N3CCCCC3)c1)CC2 (stereo not given)	HCV inh 8.9µM, HCMV antiviral -64 (no result: Lassa entry inh, Marburg entry inh)
CC(=O)N1CCN(c2ccc(NC(=O)c3cc(Cl)ccc3Cl)cc2)CC1	none (no result: Lassa entry inh, Marburg entry inh)
CN(C)c1ccc(NC(=O)CSc2nc3ccccc3c(=O)n2C2CCCCC2)cc1	Lassa entry inh inconclusive, HCV inh inconclusive, HCMV antiviral inconclusive
Cc1cccn2c(=O)c3cc(C(=O)NC(C)c4ccccc4)c(=N)n(CCCn4ccnc4)c3nc12 (stereo not given)	Lassa entry inh inconclusive, Marburg entry inh 4.5µM, HCMV antiviral -68
C/C(=N\Nc1nc(-c2ccccc2)cs1)c1cccs1	Lassa entry inh inconclusive, Marburg entry inh inconclusive, HCV inh 2.8µM
Cc1ccc(-n2c(SCC(=O)N3CC(=O)Nc4ccccc43)nc3ccccc3c2=O)cc1C	FMDV inh inconclusive, HCV inh inconclusive, HCMV antiviral -80.0 (no result: Lassa entry inh)
C=C1CCC2C(CC2(C)C)C(=C)CC/C1=N/O (stereo not given)	none (no result: Lassa entry inh, Marburg entry inh, SARS PLpro yeast, HCV inh, HCMV antiviral)
CCOc1ccc(C2=C(C=C(C#N)C#N)C(c3ccccc3)c3ccccc3O2)cc1 (stereo not given)	HCV inh inconclusive
COc1ccc2cc([C@@H](C#N)C3CCCC3)ccc2c1	none (no result: Lassa entry inh, FMDV inh, Marburg entry inh, SARS PLpro yeast, HCV inh)
O=C1c2ccccc2C(=O)N1CCCCN(C(=O)c1ccc(Cl)s1)c1ccc(Cl)cc1	FMDV inh inconclusive, HCV inh inconclusive
O=C(NOC(=O)c1ccccc1F)c1ccc(OC(F)F)cc1	Marburg entry inh inconclusive
Cc1cccc2cc(CN(Cc3cccs3)C3(c4nnnn4C4CCCC4)CCCC3)c(=O)[nH]c12	Lassa entry inh inconclusive, HCMV antiviral -70
CC(=O)N(c1ccccc1)C1CCCC1	none
COc1cccc(N/C(SCc2ccccc2Cl)=C(/C#N)C(=O)NCc2cccs2)c1	Lassa entry inh inconclusive, Marburg entry inh inconclusive
CCOc1ccc2oc(C(=O)NC3CC(C)(C)NC(C)(C)C3)c(C)c2c1	Marburg entry inh inconclusive, HCV inh 13µM

From PubChem BioAssay
